Laboratory results as given in PubChem BioAssay (EPA / NIEHS).
Calls of active or inactive are those of the source. Rule for the calls: active = hit-call score of the fitted dose curve at least 0.9, where 1 is the maximum; inactive = score below 0.9.

Assays:
Settings in all cases: mRNA level, 48 h; actives raise or lower the signal
[1] = read-out: MicroRNA 122 (MIR122), gene 406906; assay: LTEA_HepaRG_MIR122: Life Technologies and Expression Analysis (LTEA) Assay for MicroRNA 122 (MIR122) using HepaRG (AID 2283516); note: the transcript read is the microRNA miR-122
Method in brief: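 Differentiated human HepaRG cells in serum-free induction medium exposed 48 h to 8 half-log concentrations from 100 uM in 0.5% DMSO, duplicate. MIR122 quantified by Fluidigm TaqMan qRT-PCR, normalised to ACTB, GAPDH, POLR2A; fold change fitted bidirectionally versus DMSO.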

[2] = read-out: matrix metalloproteinase-10 (MMP10), MMP10 (gene 4319); assay: LTEA_HepaRG_MMP10: Life Technologies and Expression Analysis (LTEA) Assay for matrix metalloproteinase-10 (MMP10) using HepaRG (AID 2283517)
Method in brief: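 HepaRG, collagen I, ~100,000 cells/well; serum-free induction medium; 48 h exposure, duplicate, 8-pt half-log to 100 uM, 0.5% DMSO. Readout: TaqMan qRT-PCR, normalized to ACTB/GAPDH/POLR2A; bidirectional fit vs DMSO.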

MYC, MYC (gene 4609) = assay: LTEA_HepaRG_MYC: Life Technologies and Expression Analysis (LTEA) Assay for MYC using HepaRG (AID 2283518)
Method in brief: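 Differentiated HepaRG cells exposed 48 h in serum-free induction medium to 8 concentrations (top 100 uM, half-log steps; 0.5% DMSO), duplicate. MYC mRNA measured by Fluidigm qRT-PCR, normalized to ACTB, GAPDH, POLR2A; bidirectional fit versus DMSO.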

[3] = read-out: matrix metalloproteinase-3 (MMP3), MMP3 (gene 4314); assay: LTEA_HepaRG_MMP3: Life Technologies and Expression Analysis (LTEA) Assay for matrix metalloproteinase-3 (MMP3) using HepaRG (AID 2283519)
Method in brief: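 Differentiated human HepaRG cells, plated 48 h on collagen I, were exposed in duplicate for 48 h in serum-free induction medium to eight half-log concentrations up to 100 uM in 0.5% DMSO. MMP3 mRNA was quantified by TaqMan qRT-PCR, normalised to ACTB, GAPDH and POLR2A.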

[4] = read-out: Paternally Expressed 10 (PEG10), PEG10 (gene 23089); assay: LTEA_HepaRG_PEG10: Life Technologies and Expression Analysis (LTEA) Assay for Paternally Expressed 10 (PEG10) using HepaRG (AID 2283520)
Method in brief: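 Differentiated HepaRG cells exposed 48 h in serum-free induction medium to eight half-log concentrations topping at 100 uM, 0.5% DMSO, in duplicate. PEG10 mRNA quantified by TaqMan qRT-PCR, normalized to ACTB, GAPDH and POLR2A; bidirectional fit versus DMSO.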

[5] = read-out: Nuclear factor NF-kappa-B p105 subunit (Homo sapiens) (UniProt P19838); assay: LTEA_HepaRG_NFKB1: Life Technologies and Expression Analysis (LTEA) Assay for Nuclear Factor Kappa B Subunit 1 (NFKB1) using HepaRG (AID 2283521);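 note: TaqMan qRT-PCR transcript normalised to ACTB GAPDH and POLR2A housekeeping genes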
Method in brief: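 Differentiated human HepaRG cells in serum-free induction medium with 0.5% DMSO were exposed for 48 h to eight half-log concentrations, top 100 uM, in duplicate. NFKB1 mRNA measured by Fluidigm TaqMan qRT-PCR, normalised to ACTB, GAPDH and POLR2A; bidirectional fit versus DMSO.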

[6] = read-out: Protein phosphatase 2A (PPP2R4), PTPA (gene 5524); assay: LTEA_HepaRG_PPP2R4: Life Technologies and Expression Analysis (LTEA) Assay for Protein phosphatase 2A (PPP2R4) using HepaRG (AID 2283522)
Method in brief: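 Differentiated human HepaRG cells in serum-free induction medium were exposed 48 h to 8 concentrations (top 100 µM, half-log steps, duplicate) in 0.5% DMSO. PPP2R4 mRNA was measured by TaqMan qRT-PCR, normalised to ACTB, GAPDH and POLR2A, and fitted bidirectionally versus DMSO.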

[7] = read-out: Phosphatase and tensin (PTEN), PTEN (gene 5728); assay: LTEA_HepaRG_PTEN: Life Technologies and Expression Analysis (LTEA) Assay for Phosphatase and tensin (PTEN) using HepaRG (AID 2283523)
Method in brief: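 Differentiated human HepaRG cells, plated 48 h then switched to serum-free induction medium, were exposed in duplicate for 48 h to eight half-log concentrations up to 100 uM in 0.5% DMSO. PTEN mRNA measured by TaqMan qRT-PCR, normalized to ACTB/GAPDH/POLR2A, bidirectional fit versus DMSO.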

[8] = read-out: solute carrier (SLC22A1), SLC22A1 (gene 6580); assay: LTEA_HepaRG_SLC22A1: Life Technologies and Expression Analysis (LTEA) Assay for solute carrier (SLC22A1) using HepaRG (AID 2283524)
Method in brief: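 Human HepaRG cells were plated 48 h, switched to serum-free induction medium, then exposed in duplicate for 48 h to 8-point half-log series from 100 uM in 0.5% DMSO. SLC22A1 mRNA measured by qRT-PCR, normalized to ACTB/GAPDH/POLR2A, fitted bidirectionally versus DMSO.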

[9] = read-out: Pyruvate Dehydrogenase Kinase 4 (PDK4), PDK4 (gene 5166); assay: LTEA_HepaRG_PDK4: Life Technologies and Expression Analysis (LTEA) Assay for Pyruvate Dehydrogenase Kinase 4 (PDK4) using HepaRG (AID 2283525)
Method in brief: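 Differentiated human HepaRG cells, pre-cultured 48 h, were exposed in duplicate for 48 h in serum-free induction medium to eight half-log concentrations up to 100 uM in 0.5% DMSO. PDK4 mRNA was quantified by qRT-PCR, normalized to ACTB, GAPDH and POLR2A, bidirectional fitting versus DMSO.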

[10] = read-out: NAD(P)H dehydrogenase [quinone] 1 (NQO1), NQO1 (gene 1728); assay: LTEA_HepaRG_NQO1: Life Technologies and Expression Analysis (LTEA) Assay for NAD(P)H dehydrogenase [quinone] 1 (NQO1) using HepaRG (AID 2283526)
Method in brief: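 Differentiated human HepaRG cells in serum-free induction medium, dosed in duplicate for 48 h at 8 half-log concentrations up to 100 uM in 0.5% DMSO. NQO1 mRNA by qRT-PCR normalized to ACTB, GAPDH, POLR2A; bidirectional fit versus DMSO baseline.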

[11] = read-out: Nuclear factor erythroid 2-related factor 2 (Homo sapiens) (UniProt Q16236); assay: LTEA_HepaRG_NFE2L2: Life Technologies and Expression Analysis (LTEA) Assay for Nuclear factor erythroid 2-related factor 2 (NFE2L2) Transcription Factor using HepaRG (AID 2283527);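 note: TaqMan qRT-PCR transcript level normalised to ACTB GAPDH and POLR2A housekeeping genes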
Method in brief: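 Differentiated human HepaRG cells in serum-free induction medium were exposed for 48 h to eight concentrations (top 100 uM, half-log dilutions, 0.5% DMSO), in duplicate. NFE2L2 mRNA was quantified by TaqMan qRT-PCR, normalized to ACTB, GAPDH and POLR2A, with bidirectional fitting versus DMSO.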

[12] = read-out: succinate dehydrogenase complex iron sulfur subunit B (SDHB), SDHB (gene 6390); assay: LTEA_HepaRG_SDHB: Life Technologies and Expression Analysis (LTEA) Assay for succinate dehydrogenase complex iron sulfur subunit B (SDHB) using HepaRG (AID 2283528)
Method in brief: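 HepaRG cells (~100,000/well, plated 48 h) exposed in duplicate for 48 h in serum-free induction medium to 8-point half-log series from 100 uM in 0.5% DMSO; mRNA by qRT-PCR normalised to ACTB, GAPDH, POLR2A; bidirectional fit versus DMSO.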

[13] = read-out: Signal transducer and activator of transcription 3 (Homo sapiens) (UniProt P40763); assay: LTEA_HepaRG_STAT3: Life Technologies and Expression Analysis (LTEA) Assay for Signal transducer and activator of transcription (STAT3) using HepaRG (AID 2283529)
Method in brief: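 Differentiated human HepaRG cells in serum-free induction medium were exposed in duplicate for 48 h to eight half-log concentrations up to 100 uM in 0.5% DMSO. STAT3 mRNA was quantified by TaqMan qRT-PCR, normalized to ACTB, GAPDH and POLR2A, and fitted bidirectionally against DMSO.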

[14] = read-out: solute carrier (SLCO1B1), SLCO1B1 (gene 10599); assay: LTEA_HepaRG_SLCO1B1: Life Technologies and Expression Analysis (LTEA) Assay for solute carrier (SLCO1B1) using HepaRG (AID 2283530)
Method in brief: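 Differentiated human HepaRG cells were exposed for 48 h in serum-free induction medium to eight half-log concentrations, top 100 uM, in 0.5% DMSO. SLCO1B1 mRNA was measured by qRT-PCR, normalized to ACTB, GAPDH and POLR2A, and fitted bidirectionally against DMSO.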

[15] = read-out: sulfotransferase 2A1 (SULT2A1), SULT2A1 (gene 6822); assay: LTEA_HepaRG_SULT2A1: Life Technologies and Expression Analysis (LTEA) Assay for sulfotransferase 2A1 (SULT2A1) using HepaRG (AID 2283531)
Method in brief: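 HepaRG human liver cells, 48 h exposure in serum-free induction medium to 8 half-log concentrations topping at 100 µM (0.5% DMSO), duplicate wells. SULT2A1 mRNA measured by TaqMan qRT-PCR, normalized to ACTB/GAPDH/POLR2A; bidirectional fit against DMSO.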

[16] = read-out: Transforming Growth Factor (TGFA), TGFA (gene 7039); assay: LTEA_HepaRG_TGFA: Life Technologies and Expression Analysis (LTEA) Assay for Transforming Growth Factor (TGFA) using HepaRG (AID 2283532)
Method in brief: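 Differentiated human HepaRG cells, plated 48 h then switched to serum-free induction medium, were exposed in duplicate for 48 h to 8-point half-log series from 100 uM in 0.5% DMSO. TGFA mRNA measured by qRT-PCR, normalized to ACTB/GAPDH/POLR2A, bidirectional fit versus DMSO.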

TIMP1, TIMP1 (gene 7076) = assay: LTEA_HepaRG_TIMP1: Life Technologies and Expression Analysis (LTEA) Assay for TIMP1 using HepaRG (AID 2283534);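 note: TaqMan qRT-PCR signal normalized to ACTB GAPDH and POLR2A housekeeping genes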
Method in brief: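 Differentiated HepaRG cells exposed 48 h in serum-free induction medium, duplicates, eight half-log concentrations from 100 uM in 0.5% DMSO. TIMP1 mRNA by qRT-PCR normalized to ACTB, GAPDH, POLR2A; bidirectional fitting against DMSO.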

[17] = read-out: Tumor necrosis factor receptor 1 (TNFRSF1A), TNFRSF1A (gene 7132); assay: LTEA_HepaRG_TNFRSF1A: Life Technologies and Expression Analysis (LTEA) Assay for Tumor necrosis factor receptor 1 (TNFRSF1A) using HepaRG (AID 2283535)
Method in brief: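 Differentiated HepaRG cells in serum-free induction medium, exposed 48 h in duplicate to 8 half-log concentrations up to 100 uM in 0.5% DMSO. TNFRSF1A mRNA by Fluidigm TaqMan qRT-PCR, normalized to ACTB, GAPDH, POLR2A; bidirectional fit.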

[18] = read-out: Transforming Growth Factor (TGFB1), TGFB1 (gene 7040); assay: LTEA_HepaRG_TGFB1: Life Technologies and Expression Analysis (LTEA) Assay for Transforming Growth Factor (TGFB1) Transporter using HepaRG (AID 2283533)
Method in brief: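 Differentiated HepaRG cells exposed 48 hr in serum-free induction medium to eight half-log concentrations up to 100 uM (0.5% DMSO), duplicate; TGFB1 mRNA by TaqMan qRT-PCR normalised to ACTB, GAPDH, POLR2A; bidirectional fit against DMSO.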

Measured: AC50

Chain of Signal transducer and activator of transcription 3 (Homo sapiens) (P40763 whole entry, looked up): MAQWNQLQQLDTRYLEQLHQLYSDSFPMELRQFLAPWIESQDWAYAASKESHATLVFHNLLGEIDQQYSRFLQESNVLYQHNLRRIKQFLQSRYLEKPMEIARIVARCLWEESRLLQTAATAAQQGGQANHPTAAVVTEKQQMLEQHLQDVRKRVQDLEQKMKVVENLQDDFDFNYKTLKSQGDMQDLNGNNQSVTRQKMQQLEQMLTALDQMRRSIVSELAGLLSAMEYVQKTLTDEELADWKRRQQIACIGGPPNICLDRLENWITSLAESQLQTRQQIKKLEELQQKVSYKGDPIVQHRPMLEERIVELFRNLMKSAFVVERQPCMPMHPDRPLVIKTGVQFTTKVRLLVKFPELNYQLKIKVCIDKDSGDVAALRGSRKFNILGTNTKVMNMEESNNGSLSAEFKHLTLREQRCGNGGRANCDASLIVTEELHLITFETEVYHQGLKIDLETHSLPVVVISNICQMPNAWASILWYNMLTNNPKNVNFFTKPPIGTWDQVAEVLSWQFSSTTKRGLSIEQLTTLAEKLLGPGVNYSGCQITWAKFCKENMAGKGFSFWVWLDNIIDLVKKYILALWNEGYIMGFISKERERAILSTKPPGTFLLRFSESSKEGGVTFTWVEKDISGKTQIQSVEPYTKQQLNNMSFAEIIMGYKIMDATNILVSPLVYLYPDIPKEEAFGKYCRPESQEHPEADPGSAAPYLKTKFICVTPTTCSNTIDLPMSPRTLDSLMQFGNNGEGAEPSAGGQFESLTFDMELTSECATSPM
Chain of Nuclear factor NF-kappa-B p105 subunit (Homo sapiens) (P19838 whole entry, looked up): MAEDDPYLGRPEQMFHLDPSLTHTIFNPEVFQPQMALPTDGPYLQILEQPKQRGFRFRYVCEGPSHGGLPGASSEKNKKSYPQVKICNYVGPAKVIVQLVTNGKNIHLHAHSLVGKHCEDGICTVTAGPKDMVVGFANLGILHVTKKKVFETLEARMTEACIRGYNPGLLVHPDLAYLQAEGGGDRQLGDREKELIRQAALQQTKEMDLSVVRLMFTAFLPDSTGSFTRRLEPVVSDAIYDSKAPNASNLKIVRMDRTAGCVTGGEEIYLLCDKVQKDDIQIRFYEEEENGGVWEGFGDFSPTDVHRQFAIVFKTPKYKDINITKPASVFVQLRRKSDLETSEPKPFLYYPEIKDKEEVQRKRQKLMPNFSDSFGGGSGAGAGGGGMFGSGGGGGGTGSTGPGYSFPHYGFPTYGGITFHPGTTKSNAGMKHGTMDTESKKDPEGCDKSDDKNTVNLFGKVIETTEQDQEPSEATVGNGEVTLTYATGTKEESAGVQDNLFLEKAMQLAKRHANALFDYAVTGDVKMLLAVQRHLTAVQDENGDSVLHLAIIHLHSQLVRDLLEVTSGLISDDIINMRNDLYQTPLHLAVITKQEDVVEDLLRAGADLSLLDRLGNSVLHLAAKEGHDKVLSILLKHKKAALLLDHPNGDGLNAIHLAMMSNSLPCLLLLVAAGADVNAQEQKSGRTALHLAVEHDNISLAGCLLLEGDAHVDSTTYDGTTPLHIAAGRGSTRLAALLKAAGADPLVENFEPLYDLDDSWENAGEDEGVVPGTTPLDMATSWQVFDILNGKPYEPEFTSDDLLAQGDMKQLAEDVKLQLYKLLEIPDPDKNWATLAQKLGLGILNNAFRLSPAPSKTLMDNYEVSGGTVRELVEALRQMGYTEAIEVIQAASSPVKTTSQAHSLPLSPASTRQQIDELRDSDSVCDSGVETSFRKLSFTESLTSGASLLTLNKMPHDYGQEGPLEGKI
Chain of Nuclear factor erythroid 2-related factor 2 (Homo sapiens) (Q16236 whole entry, looked up): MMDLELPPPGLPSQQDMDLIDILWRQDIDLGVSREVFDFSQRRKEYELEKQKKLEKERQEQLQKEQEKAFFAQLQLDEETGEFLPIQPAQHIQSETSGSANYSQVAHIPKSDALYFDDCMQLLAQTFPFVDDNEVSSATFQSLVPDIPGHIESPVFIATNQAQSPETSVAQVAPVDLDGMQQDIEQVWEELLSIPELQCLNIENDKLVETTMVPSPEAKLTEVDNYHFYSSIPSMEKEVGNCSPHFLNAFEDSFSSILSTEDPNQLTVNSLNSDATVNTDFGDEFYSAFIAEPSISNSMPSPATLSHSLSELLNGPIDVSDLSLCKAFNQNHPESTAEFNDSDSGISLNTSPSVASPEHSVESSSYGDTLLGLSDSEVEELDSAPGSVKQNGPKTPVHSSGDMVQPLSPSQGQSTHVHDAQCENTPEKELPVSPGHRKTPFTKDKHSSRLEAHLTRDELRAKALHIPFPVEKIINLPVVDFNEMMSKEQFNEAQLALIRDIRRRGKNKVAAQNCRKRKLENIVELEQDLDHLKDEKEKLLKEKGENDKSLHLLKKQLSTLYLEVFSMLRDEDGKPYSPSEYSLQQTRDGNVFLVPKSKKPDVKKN

C/C=C/c1ccc(OC)cc1
inactive: [1] | [2] | MYC, MYC (gene 4609) | [3] | [4] | [5] | [6] | [7] | [8] | [9] | [10] | [11] | [12] | [13] | [14] | [15] | [16] | TIMP1, TIMP1 (gene 7076) | [17]

NC=O
inactive: [1] | [2] | MYC, MYC (gene 4609) | [3] | [4] | [5] | [6] | [7] | [8] | [9] | [10] | [11] | [12] | [13] | [14] | [15] | [16] | TIMP1, TIMP1 (gene 7076) | [17]

CCCCC(CC)CO (centres undefined)
inactive: [1] | [2] | MYC, MYC (gene 4609) | [3] | [4] | [5] | [6] | [7] | [8] | [9] | [12] | [13] | [14] | [15] | [16] | TIMP1, TIMP1 (gene 7076) | [17]

CN(C)CCCN(C)CCCN(C)C
inactive: [1] | [2] | MYC, MYC (gene 4609) | [3] | [4] | [5] | [6] | [7] | [8] | [9] | [10] | [11] | [12] | [13] | [14] | [15] | [16] | [18] | TIMP1, TIMP1 (gene 7076) | [17]

O=C1OC(c2ccc(O)cc2)(c2ccc(O)cc2)c2ccccc21
inactive: [2] | MYC, MYC (gene 4609) | [3] | [5] | [6] | [7] | [10] | [11] | [12] | [13] | [15] | [16] | TIMP1, TIMP1 (gene 7076) | [17]
active: [1] 50 µM | [4] 76.1 µM | [8] 78 µM | [9] 50 µM | [14] 73.2 µM

COC(=O)CCCC(=O)OC
inactive: [1] | [2] | MYC, MYC (gene 4609) | [3] | [4] | [5] | [6] | [7] | [9] | [10] | [12] | [13] | [14] | [15] | [16] | TIMP1, TIMP1 (gene 7076) | [17]

CC(C)COC(=O)CCCCC(=O)OCC(C)C
inactive: [1] | [2] | MYC, MYC (gene 4609) | [3] | [4] | [5] | [6] | [7] | [8] | [9] | [10] | [12] | [13] | [14] | [15] | [16] | TIMP1, TIMP1 (gene 7076) | [17]
